Reference: PubChem BioAssay AID1159580 (chemical genetic matrix, 2015)
The whole screen tested about 5,500 compounds, of which about 2,000 (36%) were called active. Not shown: some 18% with an inconclusive outcome. Rule as the data show it: active = normalized growth mostly below about 0.91 (no sharp cut-off); inconclusive = no clear call, values can overlap the other calls; inactive = mostly above about 0.92. This is one part of the list.

Experiment: chemical genetic growth profiling, strain panel (AID 1159580);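 also: tested at 20 µM; growth read once vehicle control cultures reached saturation at 30 °C; 1 = growth at the plate median or of vehicle wells; lower values mean less growth of the strain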
Conditions: S. cerevisiae deletion strains, growth OD

Measured: normalized growth

COC(=O)/C(C)=C\CC12OC(C)(C)C3CC(C=C4C(=O)c5c(OC)c6c(c(CC=C(C)C)c5OC431)OC(C)(CCC=C(C)C)C=C6)C2=O (centres undefined)
inactive: locus YAL021C, strain ccr4, stronger effect = lower value 0.991 | locus YAL026C, strain drs2, stronger effect = lower value 1.02 | locus YAL030W, strain snc1, stronger effect = lower value 1.03 | locus YBL061C, strain skt5, stronger effect = lower value 1.02 | locus YBR009C, strain hhf1, stronger effect = lower value 0.999 | locus YBR021W, strain FUR4, stronger effect = lower value 1.03 | locus YBR023C, strain chs3, stronger effect = lower value 1.01 | locus YBR171W, strain sec66, stronger effect = lower value 1.03 | locus YBR229C, strain ROT2, stronger effect = lower value 1.01 | locus YBR231C, strain swc5, stronger effect = lower value 1.03 | locus YBR279W, strain paf1, stronger effect = lower value 1.01 | locus YCL011C, strain gbp2, stronger effect = lower value 1.02 | locus YCL016C, strain dcc1, stronger effect = lower value 1.01 | locus YCL029C, strain bik1, stronger effect = lower value 0.983 | locus YCL061C, strain MRC1, stronger effect = lower value 1.01 | locus YCL069W, strain vba3, stronger effect = lower value 1.02 | locus YCR088W, strain abp1, stronger effect = lower value 1.02 | locus YDL005C, strain med2, stronger effect = lower value 1.03 | locus YDL035C, strain GPR1, stronger effect = lower value 0.964 | locus YDL040C, strain nat1, stronger effect = lower value 1.01 | locus YDL074C, strain BRE1, stronger effect = lower value 0.963 | locus YDL101C, strain DUN1, stronger effect = lower value 1.01 | locus YDL185W, strain tfp1, stronger effect = lower value 1.01 | locus YDL192W, strain arf1, stronger effect = lower value 0.987 | locus YDR001C, strain nth1, stronger effect = lower value 1.02 | locus YDR069C, strain doa4, stronger effect = lower value 1.03 | locus YDR101C, strain arx1, stronger effect = lower value 0.989 | locus YDR137W, strain rgp1, stronger effect = lower value 0.946 | locus YDR150W, strain NUM1, stronger effect = lower value 1.01 | locus YDR159W, strain sac3, stronger effect = lower value 1.06 | locus YDR162C, strain NBP2, stronger effect = lower value 0.941 | locus YDR195W, strain ref2 1.02 | locus YDR297W, strain sur2, stronger effect = lower value 1.04 | locus YDR318W, strain mcm21, stronger effect = lower value 0.982 | locus YDR334W, strain swr1, stronger effect = lower value 1.02 | locus YDR335W, strain msn5, stronger effect = lower value 1.02 | locus YDR388W, stronger effect = lower value 0.985 | locus YDR392W, strain spt3, stronger effect = lower value 0.966 | locus YDR502C, strain sam2, stronger effect = lower value 0.979 | locus YEL003W, strain gim4, stronger effect = lower value 1.01 | locus YEL037C, strain rad23, stronger effect = lower value 1.01 | locus YEL061C, strain CIN8 (second series), stronger effect = lower value 1.02 | locus YEL061C, strain CIN8, stronger effect = lower value 1 | locus YER015W, strain faa2, stronger effect = lower value 1.02 | locus YER016W, strain bim1, stronger effect = lower value 1.01 | locus YER110C, stronger effect = lower value 0.988 | locus YER111C, strain swi4, stronger effect = lower value 1.02 | locus YER155C, strain BEM2 (second series), stronger effect = lower value 1.02 | locus YER155C, strain BEM2, stronger effect = lower value 1.01 | locus YER167W, strain BCK2, stronger effect = lower value 0.993 | locus YFR010W, strain ubp6, stronger effect = lower value 1.03 | locus YGL078C, strain dbp3, stronger effect = lower value 0.989 | locus YGL086W, strain mad1, stronger effect = lower value 0.974 | locus YGL167C, strain pmr1, stronger effect = lower value 1.02 | locus YGL173C, strain kem1, stronger effect = lower value 1.02 | locus YGL227W, strain vid30, stronger effect = lower value 1.02 | locus YGL240W, strain doc1, stronger effect = lower value 1.02 | locus YGL248W, strain PDE1, stronger effect = lower value 0.986 | locus YGL253W, strain hxk2, stronger effect = lower value 1.01 | locus YGR135W, strain pre9, stronger effect = lower value 0.997 | locus YGR252W, strain gcn5, stronger effect = lower value 0.987 | locus YHR013C, strain ard1, stronger effect = lower value 0.996 | locus YHR027C, strain rpn1, stronger effect = lower value 1.02 | locus YHR030C, strain SLT2, stronger effect = lower value 1 | locus YHR079C, strain IRE1 (second series), stronger effect = lower value 1 | locus YHR094C, strain hxt1, stronger effect = lower value 1.01 | locus YHR129C, strain ARP1, stronger effect = lower value 0.985 | locus YHR142W, strain chs7, stronger effect = lower value 1.04 | locus YHR200W, strain rpn10, stronger effect = lower value 0.991 | locus YIL066C, strain RNR3, stronger effect = lower value 0.96 | locus YIL073C, strain SPO22, stronger effect = lower value 0.878 | locus YIL125W, strain kgd1, stronger effect = lower value 0.992 | locus YIR030C, strain dcg1, stronger effect = lower value 0.989 | locus YJL092W, strain hpr5, stronger effect = lower value 1.02 | locus YJL095W, strain BCK1 (second series), stronger effect = lower value 1.01 | locus YJL095W, strain BCK1, stronger effect = lower value 0.961 | locus YJL115W, strain asf1, stronger effect = lower value 1.03 | locus YJL129C, strain trk1, stronger effect = lower value 0.987 | locus YJL134W, strain LCB3, stronger effect = lower value 1 | locus YJL154C, strain vps35, stronger effect = lower value 1.02 | locus YJL164C, strain tpk1, stronger effect = lower value 0.988 | locus YJL166W, strain qcr8, stronger effect = lower value 1.01 | locus YJL168C, strain set2, stronger effect = lower value 0.982 | locus YJL187C, strain SWE1 (second series), stronger effect = lower value 0.976 | locus YJL187C, strain SWE1, stronger effect = lower value 1.01 | locus YJR043C, strain POL32, stronger effect = lower value 0.998 | locus YJR075W, strain HOC1, stronger effect = lower value 0.999 | locus YKL009W, strain mrt4, stronger effect = lower value 0.964 | locus YKL068W, stronger effect = lower value 0.992 | locus YKL085W, strain MDH1 (second series), stronger effect = lower value 0.993 | locus YKL085W, strain MDH1, stronger effect = lower value 0.993 | locus YKL160W, strain elf1, stronger effect = lower value 1.02 | locus YKR001C, strain vps1, stronger effect = lower value 0.97 | locus YKR026C, strain gcn3, stronger effect = lower value 1.02 | locus YKR091W, strain srl3, stronger effect = lower value 1.01 | locus YLL001W, strain dnm1, stronger effect = lower value 1 | locus YLL026W, stronger effect = lower value 1.01 | locus YLL041C, strain sdh2, stronger effect = lower value 1.02 | locus YLR027C, strain aat2, stronger effect = lower value 1.01 | locus YLR039C, strain RIC1, stronger effect = lower value 0.893 | locus YLR058C, strain SHM2, stronger effect = lower value 0.993 | locus YLR102C, strain apc9, stronger effect = lower value 1 | locus YLR221C, strain rsa3, stronger effect = lower value 1.02 | locus YLR258W, strain gsy2, stronger effect = lower value 1.03 | locus YLR262C, strain YPT6 (second series), stronger effect = lower value 0.993 | locus YLR262C, strain YPT6, stronger effect = lower value 0.986 | locus YLR268W, strain sec22, stronger effect = lower value 0.961 | locus YLR320W, strain mms22, stronger effect = lower value 1.01 | locus YLR330W, strain CHS5, stronger effect = lower value 1.01 | locus YLR342W, strain FKS1 (second series), stronger effect = lower value 0.977 | locus YLR342W, strain FKS1, stronger effect = lower value 1.03 | locus YLR357W, strain rsc2, stronger effect = lower value 1.01 | locus YLR370C, strain arc18, stronger effect = lower value 1.01 | locus YLR371W, strain rom2, stronger effect = lower value 1.02 | locus YLR384C, strain iki3, stronger effect = lower value 1.01 | locus YLR418C, strain cdc73, stronger effect = lower value 0.941 | locus YML016C, strain PPZ1, stronger effect = lower value 0.994 | locus YML032C, strain rad52, stronger effect = lower value 1 | locus YML120C, strain ndi1, stronger effect = lower value 1.01 | locus YML124C, strain tub3, stronger effect = lower value 0.994 | locus YMR058W, strain fet3, stronger effect = lower value 1.02 | locus YMR078C, strain ctf18, stronger effect = lower value 0.999 | locus YMR125W, strain sto1, stronger effect = lower value 1.02 | locus YMR129W, stronger effect = lower value 1.02 | locus YMR205C, strain PFK2, stronger effect = lower value 0.993 | locus YMR223W, strain ubp8, stronger effect = lower value 0.981 | locus YMR231W, strain pep5, stronger effect = lower value 0.99 | locus YMR263W, strain SAP30, stronger effect = lower value 1 | locus YMR307W, strain GAS1, stronger effect = lower value 1.08 | locus YNL067W, strain RPL9B, stronger effect = lower value 0.988 | locus YNL071W, strain lat1, stronger effect = lower value 1.02 | locus YNL128W, strain TEP1, stronger effect = lower value 0.991 | locus YNL209W, strain ssb2, stronger effect = lower value 1.01 | locus YNL233W, strain BNI4, stronger effect = lower value 0.988 | locus YNL248C, strain rpa49, stronger effect = lower value 1.03 | locus YNL250W, strain rad50, stronger effect = lower value 0.985 | locus YNL271C, strain bni1, stronger effect = lower value 0.982 | locus YNL298W, strain CLA4, stronger effect = lower value 0.976 | locus YNL307C, strain MCK1, stronger effect = lower value 0.997 | locus YNL322C, strain KRE1 (second series), stronger effect = lower value 1.01 | locus YNL322C, strain KRE1, stronger effect = lower value 1 | locus YNR049C, strain mso1, stronger effect = lower value 1.02 | locus YNR052C, strain pop2, stronger effect = lower value 0.983 | locus YOL012C, strain htz1 0.825 | locus YOL147C, strain pex11, stronger effect = lower value 0.991 | locus YOR001W, strain rrp6, stronger effect = lower value 1.03 | locus YOR061W, strain CKA2, stronger effect = lower value 0.984 | locus YOR069W, strain VPS5, stronger effect = lower value 0.996 | locus YOR070C, strain gyp1, stronger effect = lower value 1 | locus YOR080W, strain dia2, stronger effect = lower value 1.02 | locus YOR083W, strain WHI5, stronger effect = lower value 0.99 | locus YOR106W, strain vam3, stronger effect = lower value 1 | locus YOR136W, strain idh2, stronger effect = lower value 0.994 | locus YOR144C, strain elg1, stronger effect = lower value 0.995 | locus YOR184W, strain ser1, stronger effect = lower value 0.978 | locus YOR265W, strain rbl2, stronger effect = lower value 1.01 | locus YOR270C, strain vph1, stronger effect = lower value 1.05 | locus YOR290C, strain snf2, stronger effect = lower value 0.991 | locus YOR316C, strain cot1, stronger effect = lower value 0.986 | locus YPL051W, strain arl3, stronger effect = lower value 0.995 | locus YPL078C, strain atp4, stronger effect = lower value 1.03 | locus YPL106C, strain sse1, stronger effect = lower value 1.01 | locus YPL240C, strain hsp82, stronger effect = lower value 1.02 | locus YPL241C, strain CIN2, stronger effect = lower value 1 | locus YPR119W, strain clb2, stronger effect = lower value 0.992 | locus YPR141C, strain kar3, stronger effect = lower value 0.985 | locus YPR163C, strain tif3, stronger effect = lower value 0.975 | locus YPR167C, strain met16, stronger effect = lower value 0.972 | strain wtn01, stronger effect = lower value 0.984
